Test results as given in PubChem BioAssay (NCATS).
Inconclusive results are not listed. The source made the active and inactive calls. Calls come from the whole dose curve; as a rule, active = well fitted inhibition curve with a large enough effect; inconclusive = small, poorly fitted or top-dose-only effect; inactive = flat fitted curve, though single readings scatter.

Columns and labels:
Assay in all cases: qHTS profiling for inhibitors of Plasmodium falciparum proliferation (AID 504749); note: nearly all actives have a fitted effect of over 60% in size
Settings in all cases: P. falciparum in erythrocytes, SYBR Green DNA, 72 h; series mostly up to 28.7 µM
CP252 = test system: CP252
Summary of the method: (§1)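 Fluorescence of SYBR Green-bound parasite DNA, read at 485/535 nm, served as the growth measure. Infected erythrocytes were cultured with compound 72 h; artemisinin (0.29 uM) and DMSO wells defined the normalization range.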

CP256 = test system: CP256
Summary of the method: as §1

CP260 = test system: CP260
Summary of the method: as §1

CP262 = test system: CP262
Summary of the method: as §1

CP265 = test system: CP265
Summary of the method: as §1

CP266 = test system: CP266
Summary of the method: as §1

CP268 = test system: CP268
Summary of the method: as §1

CP269 = test system: CP269
Summary of the method: as §1

CP286 = test system: CP286
Summary of the method: as §1

CP291 = test system: CP291
Summary of the method: as §1

CP297 = test system: CP297
Summary of the method: as §1

CP305 = test system: CP305
Summary of the method: as §1

CP315 = test system: CP315
Summary of the method: as §1

CP325 = test system: CP325
Summary of the method: as §1

CP329 = test system: CP329
Summary of the method: as §1

CP335 = test system: CP335
Summary of the method: as §1

DFO2036 = test system: DFO2036
Summary of the method: as §1

DIV14 = test system: DIV14
Summary of the method: as §1

DIV17 = test system: DIV17
Summary of the method: as §1

DIV30 = test system: DIV30
Summary of the method: as §1

ECU = test system: ECU
Summary of the method: as §1

FAB9 = test system: FAB9
Summary of the method: as §1

GB4 = test system: GB4
Summary of the method: as §1

HB3 = test system: HB3
Summary of the method: as §1

ICS = test system: ICS
Summary of the method: as §1

JCK = test system: JCK
Summary of the method: as §1

N140 = test system: N140
Summary of the method: as §1

P93_24 = test system: P93_24
Summary of the method: as §1

P94_40 = test system: P94_40
Summary of the method: as §1

PAD = test system: PAD
Summary of the method: as §1

PC15 = test system: PC15
Summary of the method: as §1

PC49 = test system: PC49
Summary of the method: as §1

SC27B = test system: SC27B
Summary of the method: as §1

TAB109 = test system: TAB109
Summary of the method: as §1

TAB113 = test system: TAB113
Summary of the method: as §1

TAB165 = test system: TAB165
Summary of the method: as §1

W2 = test system: W2
Summary of the method: as §1

Measured: Potency
Potency is the fitted concentration of half-maximal effect.

CCC(C)n1ncn(-c2ccc(N3CCN(c4ccc(OCC5COC(Cn6cncn6)(c6ccc(Cl)cc6Cl)O5)cc4)CC3)cc2)c1=O (configuration not stated)
active: CP260 6.31 µM | CP286 4.47 µM | CP335 4.26 µM | ICS 2.51 µM | W2 2.13 µM
inactive: CP252 | CP256 | CP262 | CP265 | CP266 | CP268 | CP269 | CP291 | CP297 | CP305 | CP315 | CP325 | CP329 | DFO2036 | DIV14 | DIV17 | DIV30 | ECU | FAB9 | GB4 | HB3 | JCK | N140 | P93_24 | P94_40 | PAD | PC15 | PC49 | SC27B | TAB109 | TAB113 | TAB165
